According to PubChem BioAssay AID1159580 (chemical genetic matrix, 2015):
Where “and” joins values, the source holds several entries; their conditions need not be identical. Identical values can stand only once. The campaign covered roughly 5,500 compounds. About 2,000 (36%) were called active. Roughly 18% stayed inconclusive and do not appear here. No stated cut-off is given here; in the data, active means normalized growth mostly below about 0.91 (no sharp cut-off); inconclusive means no clear call, values can overlap the other calls; inactive means mostly above about 0.92. The list shows a part of the results.

Assay: chemical genetic growth profiling, strain panel (AID 1159580);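 further: tested at 20 µM; growth read once vehicle control cultures reached saturation at 30 °C; 1 = growth at the plate median or of vehicle wells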
Details: S. cerevisiae deletion strains, growth OD

Measured: normalized growth

C[C@@H]1CC[C@@]2(NC1)O[C@H]1C[C@H]3C4CC=C5C[C@@H](O)CC[C@]5(C)C4CC[C@]3(C)C1[C@@H]2C (some centres not stated)
0.0614 (active) and 1.03 (inactive): locus YJL095W, strain BCK1, stronger effect = lower value
active: locus YAL021C, strain ccr4, stronger effect = lower value 0.0884 | locus YAL026C, strain drs2, stronger effect = lower value 0.0686 | locus YAL030W, strain snc1, stronger effect = lower value 0.0727 | locus YBL061C, strain skt5, stronger effect = lower value 0.246 | locus YBR009C, strain hhf1, stronger effect = lower value 0.0752 | locus YBR021W, strain FUR4, stronger effect = lower value 0.566 | locus YBR023C, strain chs3, stronger effect = lower value 0.189 | locus YBR171W, strain sec66, stronger effect = lower value 0.0867 | locus YBR229C, strain ROT2, stronger effect = lower value 0.132 | locus YBR231C, strain swc5, stronger effect = lower value 0.147 | locus YBR279W, strain paf1, stronger effect = lower value 0.431 | locus YCL011C, strain gbp2, stronger effect = lower value 0.0674 | locus YCL016C, strain dcc1, stronger effect = lower value 0.155 | locus YCL029C, strain bik1, stronger effect = lower value 0.0831 | locus YCL061C, strain MRC1, stronger effect = lower value 0.0777 | locus YCL069W, strain vba3, stronger effect = lower value 0.067 | locus YCR088W, strain abp1, stronger effect = lower value 0.0699 | locus YDL005C, strain med2, stronger effect = lower value 0.0923 | locus YDL035C, strain GPR1, stronger effect = lower value 0.086 | locus YDL040C, strain nat1, stronger effect = lower value 0.495 | locus YDL074C, strain BRE1, stronger effect = lower value 0.188 | locus YDL101C, strain DUN1, stronger effect = lower value 0.0946 | locus YDL134C, strain PPH21, stronger effect = lower value 0.0628 | locus YDL185W, strain tfp1, stronger effect = lower value 0.673 | locus YDL192W, strain arf1, stronger effect = lower value 0.123 | locus YDR001C, strain nth1, stronger effect = lower value 0.0751 | locus YDR069C, strain doa4, stronger effect = lower value 0.255 | locus YDR101C, strain arx1, stronger effect = lower value 0.132 | locus YDR137W, strain rgp1, stronger effect = lower value 0.644 | locus YDR159W, strain sac3, stronger effect = lower value 0.155 | locus YDR162C, strain NBP2, stronger effect = lower value 0.0581 | locus YDR195W, strain ref2 0.153 | locus YDR297W, strain sur2, stronger effect = lower value 0.0933 | locus YDR318W, strain mcm21, stronger effect = lower value 0.0863 | locus YDR334W, strain swr1, stronger effect = lower value 0.075 | locus YDR335W, strain msn5, stronger effect = lower value 0.0693 | locus YDR388W, stronger effect = lower value 0.0688 | locus YDR392W, strain spt3, stronger effect = lower value 0.0901 | locus YDR502C, strain sam2, stronger effect = lower value 0.0995 | locus YEL003W, strain gim4, stronger effect = lower value 0.0687 | locus YEL037C, strain rad23, stronger effect = lower value 0.0666 | locus YEL061C, strain CIN8 (second series), stronger effect = lower value 0.0639 | locus YER015W, strain faa2, stronger effect = lower value 0.0893 | locus YER016W, strain bim1, stronger effect = lower value 0.306 | locus YER110C, stronger effect = lower value 0.116 | locus YER111C, strain swi4, stronger effect = lower value 0.0797 | locus YER155C, strain BEM2 (second series), stronger effect = lower value 0.106 | locus YER155C, strain BEM2, stronger effect = lower value 0.0845 | locus YER167W, strain BCK2, stronger effect = lower value 0.0646 | locus YFR010W, strain ubp6, stronger effect = lower value 0.0951 | locus YGL078C, strain dbp3, stronger effect = lower value 0.898 | locus YGL086W, strain mad1, stronger effect = lower value 0.0765 | locus YGL173C, strain kem1, stronger effect = lower value 0.474 | locus YGL227W, strain vid30, stronger effect = lower value 0.0779 | locus YGL240W, strain doc1, stronger effect = lower value 0.262 | locus YGL248W, strain PDE1, stronger effect = lower value 0.0583 | locus YGL253W, strain hxk2, stronger effect = lower value 0.0617 | locus YGR135W, strain pre9, stronger effect = lower value 0.0806 | locus YGR252W, strain gcn5, stronger effect = lower value 0.254 | locus YHR013C, strain ard1, stronger effect = lower value 0.131 | locus YHR027C, strain rpn1, stronger effect = lower value 0.157 | locus YHR079C, strain IRE1 (second series), stronger effect = lower value 0.107 | locus YHR094C, strain hxt1, stronger effect = lower value 0.0989 | locus YHR129C, strain ARP1, stronger effect = lower value 0.0688 | locus YHR142W, strain chs7, stronger effect = lower value 0.0769 | locus YHR200W, strain rpn10, stronger effect = lower value 0.103 | locus YIL066C, strain RNR3, stronger effect = lower value 0.0582 | locus YIL073C, strain SPO22, stronger effect = lower value 0.144 | locus YIL125W, strain kgd1, stronger effect = lower value 0.886 | locus YIR030C, strain dcg1, stronger effect = lower value 0.0978 | locus YJL092W, strain hpr5, stronger effect = lower value 0.0727 | locus YJL095W, strain BCK1 (second series), stronger effect = lower value 0.0644 | locus YJL115W, strain asf1, stronger effect = lower value 0.0841 | locus YJL129C, strain trk1, stronger effect = lower value 0.0945 | locus YJL134W, strain LCB3, stronger effect = lower value 0.0822 | locus YJL154C, strain vps35, stronger effect = lower value 0.0818 | locus YJL164C, strain tpk1, stronger effect = lower value 0.0731 | locus YJL166W, strain qcr8, stronger effect = lower value 0.0704 | locus YJL168C, strain set2, stronger effect = lower value 0.121 | locus YJL187C, strain SWE1 (second series), stronger effect = lower value 0.103 | locus YJR075W, strain HOC1, stronger effect = lower value 0.119 | locus YKL009W, strain mrt4, stronger effect = lower value 0.807 | locus YKL160W, strain elf1, stronger effect = lower value 0.12 | locus YKR001C, strain vps1, stronger effect = lower value 0.0859 | locus YKR026C, strain gcn3, stronger effect = lower value 0.0875 | locus YKR091W, strain srl3, stronger effect = lower value 0.109 | locus YLL001W, strain dnm1, stronger effect = lower value 0.074 | locus YLL026W, stronger effect = lower value 0.0713 | locus YLL041C, strain sdh2, stronger effect = lower value 0.075 | locus YLR027C, strain aat2, stronger effect = lower value 0.0705 | locus YLR039C, strain RIC1, stronger effect = lower value 0.33 | locus YLR058C, strain SHM2, stronger effect = lower value 0.0802 | locus YLR102C, strain apc9, stronger effect = lower value 0.088 | locus YLR221C, strain rsa3, stronger effect = lower value 0.0678 | locus YLR258W, strain gsy2, stronger effect = lower value 0.0842 | locus YLR262C, strain YPT6 (second series), stronger effect = lower value 0.341 | locus YLR268W, strain sec22, stronger effect = lower value 0.0987 | locus YLR320W, strain mms22, stronger effect = lower value 0.091 | locus YLR342W, strain FKS1 (second series), stronger effect = lower value 0.0987 | locus YLR342W, strain FKS1, stronger effect = lower value 0.0952 | locus YLR357W, strain rsc2, stronger effect = lower value 0.172 | locus YLR370C, strain arc18, stronger effect = lower value 0.066 | locus YLR371W, strain rom2, stronger effect = lower value 0.0867 | locus YLR384C, strain iki3, stronger effect = lower value 0.702 | locus YLR418C, strain cdc73, stronger effect = lower value 0.127 | locus YML016C, strain PPZ1, stronger effect = lower value 0.0701 | locus YML032C, strain rad52, stronger effect = lower value 0.112 | locus YML120C, strain ndi1, stronger effect = lower value 0.0773 | locus YML124C, strain tub3, stronger effect = lower value 0.0964 | locus YMR058W, strain fet3, stronger effect = lower value 0.0836 | locus YMR078C, strain ctf18, stronger effect = lower value 0.0876 | locus YMR125W, strain sto1, stronger effect = lower value 0.089 | locus YMR129W, stronger effect = lower value 0.0739 | locus YMR205C, strain PFK2, stronger effect = lower value 0.15 | locus YMR223W, strain ubp8, stronger effect = lower value 0.0986 | locus YMR231W, strain pep5, stronger effect = lower value 0.319 | locus YMR307W, strain GAS1, stronger effect = lower value 0.145 | locus YNL067W, strain RPL9B, stronger effect = lower value 0.132 | locus YNL071W, strain lat1, stronger effect = lower value 0.0643 | locus YNL209W, strain ssb2, stronger effect = lower value 0.19 | locus YNL233W, strain BNI4, stronger effect = lower value 0.0774 | locus YNL248C, strain rpa49, stronger effect = lower value 0.079 | locus YNL250W, strain rad50, stronger effect = lower value 0.889 | locus YNL271C, strain bni1, stronger effect = lower value 0.848 | locus YNL298W, strain CLA4, stronger effect = lower value 0.767 | locus YNL307C, strain MCK1, stronger effect = lower value 0.0706 | locus YNL322C, strain KRE1 (second series), stronger effect = lower value 0.0978 | locus YNR049C, strain mso1, stronger effect = lower value 0.0668 | locus YNR052C, strain pop2, stronger effect = lower value 0.282 | locus YOL147C, strain pex11, stronger effect = lower value 0.0757 | locus YOR001W, strain rrp6, stronger effect = lower value 0.083 | locus YOR061W, strain CKA2, stronger effect = lower value 0.0862 | locus YOR069W, strain VPS5, stronger effect = lower value 0.104 | locus YOR070C, strain gyp1, stronger effect = lower value 0.151 | locus YOR080W, strain dia2, stronger effect = lower value 0.277 | locus YOR083W, strain WHI5, stronger effect = lower value 0.134 | locus YOR106W, strain vam3, stronger effect = lower value 0.0987 | locus YOR136W, strain idh2, stronger effect = lower value 0.108 | locus YOR144C, strain elg1, stronger effect = lower value 0.0812 | locus YOR184W, strain ser1, stronger effect = lower value 0.0846 | locus YOR265W, strain rbl2, stronger effect = lower value 0.0812 | locus YOR270C, strain vph1, stronger effect = lower value 0.0993 | locus YOR290C, strain snf2, stronger effect = lower value 0.074 | locus YOR316C, strain cot1, stronger effect = lower value 0.0883 | locus YPL051W, strain arl3, stronger effect = lower value 0.436 | locus YPL055C, strain LGE1, stronger effect = lower value 0.137 | locus YPL078C, strain atp4, stronger effect = lower value 0.0699 | locus YPL106C, strain sse1, stronger effect = lower value 0.154 | locus YPL240C, strain hsp82, stronger effect = lower value 0.0838 | locus YPR119W, strain clb2, stronger effect = lower value 0.0943 | locus YPR163C, strain tif3, stronger effect = lower value 0.0947 | locus YPR167C, strain met16, stronger effect = lower value 0.0878 | strain wtn01, stronger effect = lower value 0.0815
inactive: locus YGL167C, strain pmr1, stronger effect = lower value 0.956 | locus YHR079C, strain IRE1, stronger effect = lower value 1.03 | locus YJR066W, strain TOR1, stronger effect = lower value 0.985 | locus YKL068W, stronger effect = lower value 1.01 | locus YKL085W, strain MDH1 (second series), stronger effect = lower value 0.942 | locus YKL085W, strain MDH1, stronger effect = lower value 0.942 | locus YLR113W, strain HOG1, stronger effect = lower value 1.04 | locus YNL183C, strain NPR1, stronger effect = lower value 0.989 | locus YOL012C, strain htz1 0.198 | locus YOR231W, strain MKK1, stronger effect = lower value 1.03 | locus YPL256C, strain CLN2, stronger effect = lower value 1.07 | locus YPR141C, strain kar3, stronger effect = lower value 1.06
0.0512 (active) and 1.05 (inactive): locus YHR030C, strain SLT2, stronger effect = lower value
